S1P2 ag – S1P2 (human) receptor agonism; actives 0.46% (n = 97,000); activation, % at 4.5 µM; AID 729; S1P2-expressing cell line, agonist reporter read-out; O95136; in the data active = activation above about 16%
Target sequence (O95136 whole entry, looked up): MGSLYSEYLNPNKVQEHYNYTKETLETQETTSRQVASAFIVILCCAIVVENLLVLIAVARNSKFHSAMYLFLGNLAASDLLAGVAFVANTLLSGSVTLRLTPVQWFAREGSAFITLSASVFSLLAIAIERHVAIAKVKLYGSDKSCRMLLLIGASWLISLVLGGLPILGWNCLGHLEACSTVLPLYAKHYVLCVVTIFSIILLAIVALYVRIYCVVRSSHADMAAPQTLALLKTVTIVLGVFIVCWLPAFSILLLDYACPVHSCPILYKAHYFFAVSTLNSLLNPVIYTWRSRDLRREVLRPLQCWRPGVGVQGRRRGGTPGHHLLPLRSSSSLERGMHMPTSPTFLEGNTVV
GALR2 blocker – blocks the human galanin receptor 2; O43603; actives 0.39% (n = 140,000); GALR2-expressing cells, antagonist mode; inhibition, % at 4 µM;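 note: cells stimulated with galanin 1-16 at roughly its EC80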
GALR2 ag – agonists of human galanin receptor 2 (GALR2); actives 0.48% (n = 140,000); AID 803; GALR2-expressing cells, agonist activation read-out; O43603; activation, % (no concentration beside the values); in the data active = activation above about 5%, passing the limit was not always enough
MRP resist rev – MRP-mediated drug resistance reversal. H69AR cells + 2 uM doxorubicin, CellTiter-Glo, 72 h. AID 602. actives 0.04% (n = 85,000). differential viability (reversal), % at 10 µM;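 active = viability drop by adding the cancer drug above about 55%, with treated viability meeting a 40% cutoff, limit read from the data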;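 note: larger differential means the compound sensitizes cells more to doxorubicin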
S1P2 antag – antagonists of human S1P2 receptor. O95136. cell-based S1P2 antagonist assay, inhibition at 5 uM. inhibition, % at 5 µM. actives 0.21% (n = 97,000). AID 736; in the data active = inhibition above about 45%;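 note: CRE beta-lactamase reporter cells expressing human S1P2 stimulated with S1P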
MRP1 act – activators of MRP-1 | H69AR cells + doxorubicin, viability rescue, CellTiter-Glo | viability increase, % at 10 µM | actives 0.61% (n = 140,000) | AID 799;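 active = viability gain under doxorubicin at or above a set limit, the compound median plus 3 SD, cut at about 4.7% in these data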;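 note: MRP-1 overexpressing cells given doxorubicin 25 µM after compound pretreatment; 18-22 h compound pretreatment then 72 h with doxorubicin before readout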
GALR2 ant conf – confirmation of human galanin receptor 2 (GALR2) antagonists; shares compounds with GALR2 blocker; GALR2-expressing cells, antagonist mode, inhibition; inhibition, % at 4 µM; actives 60% (n = 480); AID 866;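 note: cells stimulated with galanin at about its EC80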
BLA inh counter – counter-screen for GALR2 antagonists: beta-lactamase reporter inhibitors; shares compounds with GALR2 blocker; CHO NFAT-BLA reporter, beta-lactamase FRET, thapsigargin-stimulated; inhibition, % at 4.2 µM; actives 36% (n = 480); AID 867;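 active = inhibition above the mean inhibition across tested compounds plus 3 SD, cut at about 27% in these data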
A number is an active result; i = inactive; nt = not tested or not shown. Most compounds without a hit are left out; they make up all but 1.8% or so of the library. Cut-off read from the data, not from the text of the source, unless noted: active = inhibition above about 27%; inactive = the rest.

SMILES | S1P2 ag | GALR2 blocker | GALR2 ag | MRP resist rev | S1P2 antag | MRP1 act | GALR2 ant conf | BLA inh counter
O=C1N/C(=C/c2ccc(N3CCCC3)cc2)C(=O)N1c1ccccc1 | nt | i | i | nt | nt | i | nt | nt
Cc1cccc(OCc2nnc(SCC(=O)Nc3cccc(C(=O)N4CCOCC4)c3)n2C)c1 | nt | i | i | nt | nt | i | nt | nt
COc1cccc(C2CC(c3ccccc3OC)n3ncnc3N2)c1 (stereo not given) | i | i | i | i | i | i | nt | nt
COc1ccc2nc(NC(=O)CN(C)S(=O)(=O)c3cccs3)sc2c1 | i | i | i | nt | i | i | nt | nt
O=C(C#Cc1ccccc1)c1cccc([N+](=O)[O-])c1 | i | 34 | i | i | 67 | i | 72 | 75
C=CCSC(=C(C#N)C#N)c1cc2c([nH]1)CCCC2 | i | 31 | i | i | i | i | 27 | i
Cc1cc(O)c(C2=Nc3ccccc3SC(c3ccc(Cl)cc3)C2)c(=O)o1 (stereo not given) | nt | i | i | nt | nt | i | nt | nt
COc1ccc(OC)c(/C=N/NC(=O)Cc2nc3ccccc3[nH]2)c1 | nt | i | i | nt | nt | i | nt | nt
Cc1nc2ccc(NC(=O)c3cc(S(=O)(=O)N(C)c4ccccc4)ccc3Cl)cc2s1 | nt | 37 | i | nt | nt | i | 31 | i
CCn1c(=O)n(CC(=O)Nc2cc(OC)c(OC)c(OC)c2)c(=O)c2ccccc21 | i | i | i | i | i | i | nt | nt
CC(C)OCCCn1c(SCC(=O)N2CCc3ccccc32)nc2ccccc2c1=O | nt | i | i | nt | nt | i | nt | nt
Cc1ccc(S(=O)(=O)N[C@H](C(=O)Oc2ccc3c(C(F)(F)F)cc(=O)oc3c2)c2ccccc2)cc1 | i | 44 | i | nt | 58 | i | i | 36
CNS(=O)(=O)c1cnccc1N1CCN(c2cccc(C(F)(F)F)c2)CC1 | i | i | i | nt | i | i | nt | nt
CCSc1nnc(NC(=O)C(C)(C(F)(F)F)C(F)(F)F)s1 | i | i | i | i | i | i | nt | nt
COc1ccc(Nc2nc(N3CCCC3)c3ccccc3n2)cc1 | nt | 30 | i | i | nt | i | 36 | i
Cc1ccc(NC(=O)N(Cc2cccs2)Cc2cc3cc4c(cc3[nH]c2=O)OCO4)cc1 | nt | i | i | nt | nt | i | nt | nt
CCCCOC(=O)Sc1nc2ccccc2o1 | i | i | i | i | i | i | nt | nt
Cc1ccccc1NC(=O)COc1nsnc1N1CCOCC1 | i | i | i | i | i | i | nt | nt
COc1ccc(/C=C(/C(=O)c2cccs2)N2C=CC=CC2=C(C#N)C#N)cc1 | nt | 38 | i | nt | nt | i | 66 | 55
CCN(CC)S(=O)(=O)c1cc([N+](=O)[O-])ccc1NNC(=O)Nc1ccc(F)cc1 | i | i | i | nt | i | i | nt | nt
CC12CCC(C(=O)N3CCN(c4ccccc4)CC3)(CC1=O)C2(C)C (stereo not given) | i | i | i | i | i | i | nt | nt
O=C1NC(=S)S/C1=C/c1ccc(N2CCOCC2)o1 | nt | i | i | nt | nt | i | nt | nt
CC(C)CNC(=O)COC(=O)c1c2c(nc3ccccc13)/C(=C/c1cccs1)CC2 | nt | 31 | i | nt | nt | i | 38 | 44
COc1ccc(C(=O)/C(=C\c2ccco2)N2C=CC=CC2=C(C#N)C#N)cc1 | i | 42 | i | nt | i | i | 52 | 49
COc1ccc(CC(=O)Nn2c(-c3ccccc3)nc3ccccc3c2=O)cc1 | nt | i | i | nt | nt | i | nt | nt
SMILES | S1P2 ag | GALR2 blocker | GALR2 ag | MRP resist rev | S1P2 antag | MRP1 act | GALR2 ant conf | BLA inh counter
N#Cc1ccccc1OCCOCCNC1CCCC1 | nt | i | i | nt | nt | i | nt | nt
CCCCNc1c(N)n(CCCC)c(=O)[nH]c1=O | nt | i | i | nt | nt | i | nt | nt
O=c1c(O)c(-c2cccs2)oc2ccccc12 | i | 29 | i | i | i | i | 31 | 37
N#Cc1nc(-c2ccc(OCc3ccccc3)cc2)oc1NCc1cccnc1 | i | i | i | i | i | i | nt | nt
O=C(CSc1n[nH]c(-c2ccco2)n1)Nc1sc2c(c1C(=O)Nc1ccccc1)CCCC2 | i | i | i | i | i | i | nt | nt
Cn1c(NC(=O)c2ccc(F)c(F)c2)cc(=O)n(C)c1=O | nt | 28 | i | i | nt | i | i | i
N#CC(C#N)=C1C=CC=CN1/C(=C\c1ccco1)C(=O)c1ccc(Br)cc1 | nt | 65 | i | nt | nt | i | 68 | 68
O=C1/C(=C/c2ccc(N3CCOCC3)o2)SC(=Nc2ccccc2)N1CCc1c[nH]c2ccccc12 | i | 28 | i | nt | 68 | i | 27 | 43
C=CCN1C(=O)N/C(=C/c2ccc(N3CCOCC3)o2)C1=O | nt | 38 | i | nt | nt | i | i | i
O=C1N/C(=C/c2ccc(N3CCOCC3)o2)C(=O)N1c1ccccc1 | nt | 55 | i | nt | nt | i | i | i
O=C1Nc2ccccc2/C1=N\c1sc2c(c1C(=O)Nc1ccccc1)CCCC2 | i | 29 | i | i | i | i | i | i
O=C(Cc1ccccc1)NN1C(=O)C2C(C1=O)C1C=CC2C12CC2 (stereo not given) | nt | i | i | nt | nt | i | nt | nt
CC1CCCCC1NC(=O)COC(=O)c1c2c(nc3ccccc13)/C(=C/c1ccco1)CC2 (stereo not given) | nt | 60 | i | nt | nt | i | 37 | 48
Cc1sc2ncnc(NCC3(N4CCOCC4)CCCCC3)c2c1C | i | i | i | i | i | i | nt | nt
O=c1c(O)c(-c2cccs2)oc2ccc(Cl)cc12 | i | 33 | i | i | i | i | 32 | 42
CCOC(=O)c1c(C)nc2sc(C(=O)Nc3ccc(C(C)=O)cc3)c(N)c2c1-c1ccc(OC)cc1 | i | 30 | i | nt | i | i | i | 38
Cc1nc2ccc(NC(=O)c3ccc(Cl)c(S(=O)(=O)N(C)c4ccccc4)c3)cc2s1 | nt | i | i | nt | nt | i | nt | nt
CC(C)(C)n1nnnc1CN1CCN2CCCC2C1 (stereo not given) | i | i | i | i | i | i | nt | nt
O=[N+]([O-])c1ccc(O)c(/C=N/Nc2nc3ccccc3[nH]2)c1 | nt | i | i | nt | nt | i | nt | nt
Cc1ccc(NC(=O)Cn2nnc(C(=O)NCc3ccccc3)c2N)cc1C | i | i | i | nt | i | i | nt | nt
N#CC(C#N)=C1C=CC=CN1/C(=C\c1ccco1)C(=O)c1ccccc1 | nt | 55 | i | nt | nt | i | 79 | 83
O=C(O)CC/C(=N/NC(=O)c1cn(-c2ccccc2)nc1-c1ccccc1)C(=O)O | nt | i | i | nt | nt | i | nt | nt
O=c1c2c(-c3cccs3)csc2ncn1-c1ccc(Br)cc1 | i | 55 | i | i | i | i | i | i
Cc1ccc(NC(=O)/C=C/c2ccco2)nc1 | nt | 34 | i | nt | nt | i | i | 48
O=C(CSc1ccccc1)Nc1ccncc1 | i | i | i | i | i | i | nt | nt
CCN1/C(=C/c2ccc3cc(C)ccc3[n+]2CC)Sc2ccccc21 | nt | 46 | i | nt | nt | i | 48 | 49
O=c1[nH]c(C2CCCN(S(=O)(=O)c3ccccc3)C2)nc2c1nnn2Cc1ccccc1F (stereo not given) | nt | i | i | i | nt | i | nt | nt
COc1ccc(-c2nnc3ccc(SCC(=O)N4CCN(c5ccccc5)CC4)nn23)cc1OC | nt | nt | nt | i | nt | nt | nt | nt
CCSc1nnc(NC(=O)C(CC)(C(F)(F)F)C(F)(F)F)s1 | i | 28 | i | i | i | i | i | i
